For 30 compounds, outcome and AC50 results are on record in PubChem BioAssay (EPA / NIEHS).

Values joined by “and” are separate entries in the source; they are usually repeats but may differ in a detail not shown here. Identical values can stand only once. A structure can be active in one record and inactive in another. Active and inactive are the calls of the source. How the source made its calls: active means hit-call score of the fitted dose curve at least 0.9, where 1 is the maximum; inactive means score below 0.9.

The first experiment is described as follows: ATG_GRE_CIS: Attagene CIS-FACTORIAL HepG2 Assay for human Glucocorticoid Response Elements (GRE) (AID 2282947). Conditions: HepG2 GRE cis-reporter, Attagene multiplex mRNA; actives raise or lower the signal. Put shortly: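 Cells (HepG2) bearing transfected cis-promoter reporter transcription units were treated with chemical for 24 hours. Reporter mRNA was measured via RT-PCR with capillary electrophoresis, and activity was fitted in both directions relative to DMSO.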
As for `CCCCOC(=O)[C@@H](C)Oc1ccc(Oc2ccc(C(F)(F)F)cn2)cc1`, the call was inactive.
On the same count and under the same terms, the entry for `CCOC(=O)c1ccc(O)cc1` is “inactive”; for `COC(=O)c1ccccc1S(=O)(=O)NC(=O)Nc1nc(OC(F)F)cc(OC(F)F)n1` it is “inactive”.
Still for that read-out and setting: the value for `COC(=O)c1cccc(C)c1S(=O)(=O)NC(=O)Nc1nc(OCC(F)(F)F)nc(N(C)C)n1` was “inactive”; that for `CCC(O)=C1C(=O)CC(C(=O)O)CC1=O` (stereo unspecified) was “inactive”; that for `CCCCOC(=O)C(C)Oc1ccc(Oc2ccc(C(F)(F)F)cn2)cc1` (stereo unspecified) was “inactive”.
Still for that read-out and setting: the value for `COC(=O)CSc1cc(N=c2sc(=O)n3n2CCCC3)c(F)cc1Cl` was “inactive”; that for `COc1nc(C)nc(NC(=O)NS(=O)(=O)c2ccccc2OCCCl)n1` was “inactive”; that for `N[C@@H](Cc1cc(I)c(Oc2ccc(O)c(I)c2)c(I)c1)C(=O)O` was “inactive”.
Regarding `CCCCC(CC)CN1C(=O)C2C3C=CC(C3)C2C1=O` (stereo unspecified), the outcome was inactive.
On the same count and under the same terms, the entry for `C[C@]12CC[C@@H]3c4ccc(O)cc4C[C@@H](CCCCCCCCCS(=O)CCCC(F)(F)C(F)(F)F)[C@H]3[C@@H]1CC[C@@H]2O` (stereo partly specified) is “inactive”; for `CC(C)CCCCCCc1ccc(O)cc1` it is “inactive”.
On the same count and under the same terms, the entry for `O=C(c1ccc(O)cc1O)c1ccc(O)cc1O` is “inactive”; for `CN(C)C(=O)Nc1ccc(Cl)c(Cl)c1` it is “inactive”; for `COCCO` it is “inactive”.
Still for that read-out and setting: the value for `N#CSCSc1nc2ccccc2s1` was “inactive”.
As for `CCOC(=O)COc1cc(-n2ncc(C(F)(F)F)c(C)c2=O)c(F)cc1Cl`, the call was inactive.
Still for that read-out and setting: the entry for `C#C[C@]1(O)CC[C@H]2[C@@H]3CCC4=CC(=O)CC[C@@H]4[C@H]3CC[C@@]21CC` is “inactive”.
Same read-out and setting: the entry for `CCCN(CCC)c1c([N+](=O)[O-])cc(C(F)(F)F)c(N)c1[N+](=O)[O-]` is “inactive”; for `COC(=O)c1ccccc1C(=O)O` it is “inactive”.
The same measure, in the same setting: the entry for `C=CCOC(Cn1ccnc1)c1ccc(Cl)cc1Cl` (stereo unspecified) is “inactive”; for `CSC(=O)c1cccc2nnsc12` it is “inactive”; for `CC(=O)S[C@@H]1CC2=CC(=O)CC[C@]2(C)[C@H]2CC[C@@]3(C)[C@@H](CC[C@@]34CCC(=O)O4)[C@H]12` it is “inactive”.
With `c1ccc2[nH]c(-c3cscn3)nc2c1`, the compound was called inactive.
Usually AC50 stands for the concentration at which the activity in the assay is half-maximal. Regarding `C[C@]12C[C@H](O)[C@H]3[C@@H](CCC4=CC(=O)CC[C@@]43C)[C@@H]1CC[C@@H]2C(=O)CO`, the AC50 was 26.6 µM (active) and the outcome was inactive.
On to `OB(O)O`, for which the compound was called inactive.
`S=C(S)NCCNC(=S)S.[Mn+2].[S-]C([S-])=NCCN=C([S-])[S-].[Zn+2]`: the result was inactive.
Still for that read-out and setting: the value for `COC(=O)c1ccc(CNS(C)(=O)=O)cc1S(=O)(=O)NC(=O)Nc1nc(OC)cc(OC)n1` was “inactive”; that for `O=C(c1ccccc1)C1CCCCC1` was “inactive”.
On the same count and under the same terms, the entry for `COC(=O)c1c(Cl)nn(C)c1S(=O)(=O)NC(=O)Nc1nc(OC)cc(OC)n1` is “inactive”.

A further experiment in a line: ATG_ISRE_CIS: Attagene CIS-FACTORIAL HepG2 Assay for human Interferon Regulatory Factor 1 (IRF1) binding to an Interferon-Stimulated Response Element (ISRE) (AID 2282948). Conditions: HepG2 ISRE cis-reporter (Attagene), mRNA transcription readout; actives raise or lower the signal. Put shortly: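 Read-out: fluorescent RT-PCR products resolved by capillary electrophoresis, reporting endogenous transcription factor activity via ISRE-driven reporter mRNA in transfected HepG2 cells dosed for 24 h; gain or loss fitted relative to DMSO.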
Turning to `CCCCOC(=O)[C@@H](C)Oc1ccc(Oc2ccc(C(F)(F)F)cn2)cc1`, the call was inactive.
Still for that read-out and setting: the value for `CCOC(=O)c1ccc(O)cc1` was “inactive”.
On the same count and under the same terms, the value for `COC(=O)c1ccccc1S(=O)(=O)NC(=O)Nc1nc(OC(F)F)cc(OC(F)F)n1` was “inactive”; that for `COC(=O)c1cccc(C)c1S(=O)(=O)NC(=O)Nc1nc(OCC(F)(F)F)nc(N(C)C)n1` was “inactive”; that for `CCC(O)=C1C(=O)CC(C(=O)O)CC1=O` (stereo unspecified) was “inactive”.
On the same count and under the same terms, the entry for `CCCCOC(=O)C(C)Oc1ccc(Oc2ccc(C(F)(F)F)cn2)cc1` (stereo unspecified) is “inactive”; for `COC(=O)CSc1cc(N=c2sc(=O)n3n2CCCC3)c(F)cc1Cl` it is “inactive”; for `COc1nc(C)nc(NC(=O)NS(=O)(=O)c2ccccc2OCCCl)n1` it is “inactive”.
In the case of `N[C@@H](Cc1cc(I)c(Oc2ccc(O)c(I)c2)c(I)c1)C(=O)O`, the outcome was inactive.
In the case of `CCCCC(CC)CN1C(=O)C2C3C=CC(C3)C2C1=O` (stereo unspecified), the outcome was inactive.
Still for that read-out and setting: the value for `C[C@]12CC[C@@H]3c4ccc(O)cc4C[C@@H](CCCCCCCCCS(=O)CCCC(F)(F)C(F)(F)F)[C@H]3[C@@H]1CC[C@@H]2O` (stereo partly specified) was “inactive”.
Take `CC(C)CCCCCCc1ccc(O)cc1`: the AC50 was 18.4 µM (active) and 13.7 µM (active); the result was inactive.
Take `O=C(c1ccc(O)cc1O)c1ccc(O)cc1O`: the AC50 was 100 µM (active) and the compound was called inactive.
Turning to `CN(C)C(=O)Nc1ccc(Cl)c(Cl)c1`, the result was inactive.
Still for that read-out and setting: the entry for `COCCO` is “inactive”.
Turning to `N#CSCSc1nc2ccccc2s1`, the AC50 was 3.07 µM (active) and the compound was classed as inactive.
Regarding `CCOC(=O)COc1cc(-n2ncc(C(F)(F)F)c(C)c2=O)c(F)cc1Cl`, the compound was called inactive.
Still for that read-out and setting: the value for `C#C[C@]1(O)CC[C@H]2[C@@H]3CCC4=CC(=O)CC[C@@H]4[C@H]3CC[C@@]21CC` was “inactive”.
As for `CCCN(CCC)c1c([N+](=O)[O-])cc(C(F)(F)F)c(N)c1[N+](=O)[O-]`, the compound was classed as inactive.
The same measure, in the same setting: the entry for `COC(=O)c1ccccc1C(=O)O` is “inactive”; for `C=CCOC(Cn1ccnc1)c1ccc(Cl)cc1Cl` (stereo unspecified) it is “inactive”.
The same measure, in the same setting: the value for `CSC(=O)c1cccc2nnsc12` was “inactive”.
On to `CC(=O)S[C@@H]1CC2=CC(=O)CC[C@]2(C)[C@H]2CC[C@@]3(C)[C@@H](CC[C@@]34CCC(=O)O4)[C@H]12`, for which the AC50 is 48.9 µM (active) and 26.1 µM (active) and 48.1 µM (active); the compound was classed as inactive.
With `c1ccc2[nH]c(-c3cscn3)nc2c1`, the result was inactive.
On the same count and under the same terms, the entry for `C[C@]12C[C@H](O)[C@H]3[C@@H](CCC4=CC(=O)CC[C@@]43C)[C@@H]1CC[C@@H]2C(=O)CO` is “inactive”.
Regarding `OB(O)O`, the compound was classed as inactive.
As for `S=C(S)NCCNC(=S)S.[Mn+2].[S-]C([S-])=NCCN=C([S-])[S-].[Zn+2]`, the AC50 was 9.92 µM (active) and 10.9 µM (active) and 50 µM (active); the result was inactive.
For `COC(=O)c1ccc(CNS(C)(=O)=O)cc1S(=O)(=O)NC(=O)Nc1nc(OC)cc(OC)n1`, the compound was classed as inactive.
The same measure, in the same setting: the entry for `O=C(c1ccccc1)C1CCCCC1` is “inactive”.
`COC(=O)c1c(Cl)nn(C)c1S(=O)(=O)NC(=O)Nc1nc(OC)cc(OC)n1`: the result was inactive.
